Screening data from PubChem.
MazF activator = increases E. coli MazEF RNase cleavage of RNA. FAM/BHQ RNA-DNA oligo cleavage fluorescence, 5 h. AID 504720. hit rate 0.32% among 350,000. P0AE70. activation, % at 20 µM; in the data active = activation above about 50%
Target sequence (P0AE70 whole entry, looked up): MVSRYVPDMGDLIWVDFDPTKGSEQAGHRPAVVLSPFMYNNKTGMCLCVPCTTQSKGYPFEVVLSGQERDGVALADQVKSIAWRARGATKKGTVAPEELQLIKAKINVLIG
BoNT-F LC inh = BoNT F light chain protease inhibition. Multiplex microsphere protease cleavage assay, flow cytometry. hit rate 0.22% among 360,000. inhibition, % at 10 µM; in the data active = inhibition above about 35%, passing the limit was not always enough; inconclusive = no clear call, values can overlap the other calls
Anthrax LF prot = anthrax lethal factor protease inhibition | P15917 | multiplex microsphere protease cleavage assay, LF | inhibition, % at 10 µM | hit rate 0.12% among 360,000 | AID 588501
SSB-PriA inh = blocks PriA binding to SSB C-terminal tail. hit rate 0.6% among 430,000. inhibition, % at 33 µM. AID 1272365. AlphaScreen SSBct-PriA binding, biotinylated peptide; in the data active = inhibition mostly above about 37%, no sharp cut-off; inactive = mostly below about 20%
Bead autofluor = flagged as autofluorescent in microsphere protease counterscreen | compound autofluorescence counterscreen, microsphere flow cytometry; hits give high values | fluorescence intensity (test concentration not listed) | hit rate 3.1% among 360,000 | AID 624483; in the data active = fluorescence intensity above about 16000; inconclusive = no clear call, values can overlap the other calls
BoNT A protease = blocks Botulinum neurotoxin A light chain protease; multiplex microsphere protease substrate cleavage, flow cytometry; inhibition, % at 10 µM; hit rate 0.17% among 360,000
Hits are given with their value; i = inactive; ? = inconclusive; nt = no result shown; + = active, no number; ! = not active in a repeat. Most compounds without a hit are left out; they make up all but 3.3% or so of the library. Cut-off read from the data, not from the text of the source, unless noted: active = inhibition above about 30%; inconclusive = no clear call, values can overlap the other calls; inactive = below that.

SMILES	MazF activator	BoNT-F LC inh	Anthrax LF prot	SSB-PriA inh	Bead autofluor	BoNT A protease
CC(C)NC(=S)N/N=C/c1sc(N2CCCCC2)nc1-c1cccs1	i	i	i	nt	i	32.7
CCOC(=O)c1ccc(NC(=O)Nc2cc(C)on2)cc1	i	i	i	i	16267	i
CC(=O)Nc1ccc(-c2nnc(SCc3c(C)cc(C)cc3C)n2C)cc1	i	i	i	i	23890	i
CCCC(=O)Nc1c(-c2cccs2)c(=O)c2ccccc2n1C	i	i	i	i	21477	i
CCCCCNS(=O)(=O)c1ccccc1S(=O)(=O)NCCCCC	nt	nt	nt	i	nt	nt
CNC(=S)N1N=C(c2ccc(C)cc2)CC1c1ccc(Cl)cc1 (configuration not stated)	i	i	i	i	?	i
COc1cccc(-c2csc(=Nc3ccc(Cl)cc3)n2N2CCOCC2)c1	nt	nt	nt	68.0	nt	nt
C(=N\n1cnnc1)/c1cccn1-c1ccccc1	i	i	i	nt	16775	i
CCOC(=O)c1sc(=NC(=O)c2ccnn2C)n(C)c1C	nt	nt	nt	i	nt	nt
Cc1ccc(NC(=O)NCc2ccc3[nH]c(C)cc3c2)cc1	i	i	i	i	i	i
COc1ccc(CC(N)=NOC(=O)c2ccco2)cc1OC	nt	nt	nt	i	nt	nt
COc1ccc(N(C)S(=O)(=O)c2cc(N(C)S(=O)(=O)c3ccc(C)cc3)c(C)cc2C)cc1	nt	nt	nt	i	nt	nt
CCOC(=O)c1nn(-c2ccc(Br)cc2)cc1C(=O)c1cccc2ccccc12	i	i	i	i	20527	i
COc1ccc2[nH]c(=O)c(C(c3nnnn3C3CCCCC3)N3CCN(C)CC3)cc2c1 (configuration not stated)	i	i	i	i	i	i
O=C(C1CC(=O)N(C2CCCCCCC2)C1)N1CCC2(CC1)OCCO2 (configuration not stated)	i	i	i	i	22759	i
CCn1c(SCC(=O)Nc2nc3ccc(OC)cc3s2)nc2c1c(=O)n(C)c(=O)n2C	i	i	i	i	21795	i
O=C(CSc1ncnc2c1nnn2Cc1ccc(Cl)cc1)N1CCN(c2ccccc2)CC1	nt	nt	nt	i	nt	nt
O=C(Cn1cnc2c(cnn2-c2ccccc2Cl)c1=O)N1CCc2ccccc21	i	i	i	i	21755	i
CNC(=O)c1cccc(-c2noc(C3CN(S(=O)(=O)c4cccc(Cl)c4C)C3)n2)c1	nt	nt	nt	i	nt	nt
CCN1CCc2ccccc2C1	i	i	i	i	i	i
COc1ccc(Nc2nc(NCCO)nc(N3CCCC3)n2)cc1	i	i	i	i	i	i
O=C(c1sc2ccccc2c1Cl)N1CCC2(CC1)OCCO2	i	i	i	i	21877	?
Cc1cc(C)c2ccc(N)nc2n1	nt	nt	nt	i	nt	nt
CCc1ccc2nc(NCc3ccccn3)sc2c1	nt	nt	nt	i	nt	nt
CCCc1c(O)nc(SCCN(CC)CC)n(C(=O)c2ccccc2)c1=O	i	i	i	i	23987	i
SMILES	MazF activator	BoNT-F LC inh	Anthrax LF prot	SSB-PriA inh	Bead autofluor	BoNT A protease
O=C(Nc1c(F)cc(F)cc1Br)c1cccnc1	i	i	i	i	23919	i
COc1ccc(-c2cn3c(C(=O)Nc4ccc5c(c4)OCCO5)csc3n2)cc1	nt	nt	nt	+	nt	nt
O=C1CC(c2cccs2)c2cc3c(cc2N1)OCO3 (configuration not stated)	i	i	i	i	23380	i
O=C(NCc1ccccn1)c1ccc(Cl)s1	i	i	i	i	i	i
CC(O)(CS(=O)(=O)c1ccccc1)C(=O)Nc1cccc(C(F)(F)F)c1 (configuration not stated)	i	i	i	i	21019	i
O=C(Nc1ncccn1)c1ccc([N+](=O)[O-])o1	91.5	i	i	i	i	i
CCOC(=O)c1c(-c2ccc(C)o2)csc1NC(=S)NC(=O)c1ccccc1Br	i	i	i	i	16268	i
Cc1ccc(OCc2nc(C#N)c(N3CCN(c4ccccc4)CC3)o2)cc1	nt	nt	nt	74	nt	nt
CC(C)CNC(=O)COC(=O)c1c2c(nc3ccccc13)/C(=C/c1cccs1)CC2	i	i	i	i	i	31.1
O=C(CN1C(=O)CCC1=O)N1CCC(CSCc2ccco2)CC1	nt	nt	nt	i	nt	nt
COc1ccc(C2=NOC(C(=O)NCCCN3CCOCC3)C2)cc1 (configuration not stated)	i	i	i	i	i	i
O=C(NC1CCN(Cc2nnnn2CCc2ccccc2)CC1)c1ccccc1F	i	i	i	i	22189	i
NC(=O)COc1cccc2cccnc12	i	i	i	i	16622	i
CC(=O)Cc1nsc(NC(=O)c2ccc(-c3ccc(Cl)cc3Cl)o2)n1	i	i	i	i	20376	i
Cc1ccc(C2=CC(c3ccc(N(C)C)cc3)n3nnnc3N2)cc1 (configuration not stated)	64	i	i	i	i	i
CCc1ccc(N=c2c([N+](=O)[O-])nn(-c3ccc4c(c3)OCCO4)n2O)cc1	i	i	i	58	i	i
CC(=O)Nc1cnn(Cc2ccc(Br)cc2)c1	i	i	i	i	24279	i
N#Cc1nccnc1N1CCC(CNC(=O)c2ccc3nsnc3c2)CC1	nt	nt	nt	i	nt	nt
COC(=O)c1ccccc1NC(=O)CSc1nnc(C2CCCCC2)n1N	nt	nt	nt	i	nt	nt
O=[N+]([O-])c1cccc(-c2ncc3ccccn23)c1	i	i	i	i	i	i
COc1ccccc1C(=O)C1Nc2ccccc2-c2nnc(SC)nc2O1 (configuration not stated)	i	i	i	i	21854	i
Cc1nnc(-c2cccc(Br)c2)c2cn(-c3ccc(Br)cc3)nc12	i	i	i	i	17435	i
O=C(Nc1ccc(Br)cc1F)c1cccnc1	i	i	i	i	i	i
CN(C)S(=O)(=O)N1C2CCC1CC(S(=O)(=O)c1ccccc1)C2 (configuration not stated)	nt	nt	nt	i	nt	nt
Cc1nc2cc(-c3ccccc3)nn2c(C)c1CCC(=O)N1CCC2(CC1)OCCO2	i	i	i	i	16588	i
SMILES	MazF activator	BoNT-F LC inh	Anthrax LF prot	SSB-PriA inh	Bead autofluor	BoNT A protease
CCOC(=O)N1CCN(Cc2ccccn2)CC1	i	i	i	i	?	i
Cn1c(=O)c([N+](=O)[O-])c(NCCc2ccccc2)c2ccccc21	i	i	i	i	i	i
CCCCNc1c([N+](=O)[O-])cc(C)cc1[N+](=O)[O-]	i	i	i	76	i	i
COc1ccc(CN2CCN(c3ncccn3)CC2)c(OC)c1	i	i	i	i	22491	i
O=[N+]([O-])c1c(NCCO)cc(N2CCCCCC2)c2nonc12	i	?	100	i	i	i
COc1ccccc1NC(=O)Cc1csc(NC(=S)Nc2ccccc2)n1	i	i	i	i	20382	i
CCOC(=O)c1sc(NC(=S)NC(=O)c2ccccc2)c(C(=O)OCC)c1C	i	i	i	82!	i	i
Cc1ccc(/C=N/NC(=O)c2ccco2)s1	i	i	i	nt	25160	i
O=C(Nc1cccs1)Nc1nc2c(Br)cccc2s1	nt	nt	nt	i	nt	nt
Cc1nc(N2CCN(C(=O)c3nn(C)c4ccccc34)CC2)cc(C(F)(F)F)n1	nt	nt	nt	i	nt	nt
CCOc1ccccc1NC(=O)C(=O)NCC1CCN(C(=O)Oc2ccccc2)CC1	nt	nt	nt	i	nt	nt
